From PubChem BioAssay (NCI)
Where “and” joins values, the source holds several entries; their conditions need not be identical. Equal values may be shown once. About 79,000 compounds went through this panel and 15% of them were active in at least one assay; those are over-represented in the sample as a whole. No stated cut-off is given here; in the data, active means growth inhibition above about 70%; inactive means the rest.

Legend:
[1] = NCI Yeast Anticancer Drug Screen. Data for the rad50 strain (AID 155);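 further: 0% = growth of vehicle-only cultures of the same strain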; conditions: S. cerevisiae rad50 strain growth inhibition; at 50.0 µM; stronger effect = higher value
Method in brief: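 A DNA repair-deficient yeast mutant serves as the test organism; compound-induced growth inhibition is calculated against vehicle-treated cells.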

[2] = NCI Yeast Anticancer Drug Screen. Data for the mec2-1 strain (AID 157); conditions: S. cerevisiae mec2-1 strain, at 50.0 µM, stronger effect = higher value
Method in brief: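 Compounds were applied to mec2-1 yeast cells. Their growth was then compared with that of vehicle-treated cultures to give growth inhibition.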

[3] = NCI Yeast Anticancer Drug Screen. Data for the sgs1 mgt1 strain (AID 161);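 further: 0% = growth of cultures given vehicle only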; conditions: S. cerevisiae sgs1 mgt1 strain, at 50.0 µM, stronger effect = higher value
Method in brief: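 Percent growth inhibition was derived by comparing compound-exposed mutant yeast with vehicle-exposed cultures. The strain carries alterations in DNA damage repair.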

[4] = NCI Yeast Anticancer Drug Screen. Data for the cln2 rad14 strain (AID 165);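 further: 0% = growth equal to vehicle treated cultures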; conditions: S. cerevisiae cln2 rad14 strain, at 50.0 µM, stronger effect = higher value
Method in brief: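 Strain: cln2 rad14 yeast, altered in cell cycle control and DNA damage repair. Read-out: growth inhibition vs vehicle.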

[5] = NCI Yeast Anticancer Drug Screen. Data for the bub3 strain (AID 167); conditions: S. cerevisiae bub3 mutant strain, at 50.0 µM, stronger effect = higher value
Method in brief: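 Inhibition values come from growth of compound-treated mutant yeast normalised to vehicle-treated controls.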

[6] = NCI Yeast Anticancer Drug Screen. Data for the mlh1 rad18 strain (AID 175); conditions: S. cerevisiae mlh1 rad18 strain growth inhibition; at 50.0 µM; stronger effect = higher value
Method in brief: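 A repair-deficient yeast strain is exposed to test compound, and growth is scored relative to vehicle-treated controls.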

Measured: growth inhibition

O=C(O)/C=C/C(=O)Nc1ccccc1
inactive: [1] -4.8% and -26.8% | [2] -18.7% and -22% | [3] -11.8% and -14.3% | [4] 0.25% and -30.4% | [5] -2.8% and -10.2% | [6] 4.15% and -1.65%

COc1ccc(C(C)=O)cc1OC
inactive: [1] -0.95% and 6.35% | [2] -7.9% and -3.4% | [3] -1.4% and -3.3% | [4] 2.75% and -6.5% | [5] 3.25% and 2.6% | [6] -4.15% and 1.65%

CCCCCCC1OCC(COC)O1 (centres undefined)
inactive: [1] 5.25% and 2.25% | [2] -3.1% and -10.5% | [3] -1.9% and -11.1% | [4] -4.55% and 6% | [5] 0.5% and -2.35% | [6] -2.45% and -10.2%

O=C(O)C1CCCCC1
inactive: [1] -5.9% and -10.2% | [2] -22.6% and -8.45% | [3] -13.7% and 22.7% | [4] 5.95% and -13.2% | [5] 2.15% and 2.55% | [6] 8.3% and 17.1%

OCC(O)C1OC(Oc2ccccc2)C(O)C(O)C1O (centres undefined)
inactive: [1] 2.5% and 35.6% | [2] 32.9% and -1.85% | [3] -6.75% and 4.1% | [4] -3% and -28.4% | [5] 31.3% and 7.35% | [6] 24% and 17.4%

O=C(O)/C=C/c1c2ccc(=O)cc-2oc2cc(O)ccc12
inactive: [1] -9.9% and 0.5% | [2] -21.8% and 29.6% | [3] 15.1% and 17.6% | [4] 21.2% and 7.05% | [5] -8.15% and 17.1% | [6] 4.65% and -5.95%

CC12CCC(C1)C(C)(C)C2OC(=O)c1ccccc1C(=O)O (centres undefined)
inactive: [1] 11.5% and 22.9% | [2] 29.1% and -13.2% | [3] 20.4% and -25.9% | [4] 4.6% and -8.6% | [5] 13.8% and 1.3% | [6] 8.9% and 5.2%

COCc1cc(C)c(C#N)c(=O)[nH]1
inactive: [1] -2.35% and 9.35% | [2] 1.5% and 5.35% | [3] -5% and -8.7% | [4] 17.9% and -3.65% | [5] 13.3% and -7.55% | [6] -3.9% and 0.85%

CCOC(=O)C(CC(C(=O)OCC)C(=O)OCC)C(=O)OCC
inactive: [1] -21.1% and -11.8% | [2] -15.1% and -16.2% | [3] -6.3% and -20.6% | [4] 10.7% and -16.1% | [5] 10.8% and -12.5% | [6] -25.1% and -9.15%

O=C(Oc1ccc(Cl)cc1Cl)Oc1ccc(Cl)cc1Cl
inactive: [1] -16.8% and -3.1% | [2] 11.6% and 10% | [3] -0.9% and -13.1% | [4] -13.1% and -15.7% | [5] 14.2% and 14.9% | [6] -14.5% and 20.6%

COc1ccc2[nH]ccc(=O)c2c1
inactive: [1] -28.1% and 8.75% | [2] -24.3% and -0.05% | [3] -47.5% and 12.3% | [4] -4.25% and -5.6% | [5] -43% and -3.7% | [6] -18.7% and 5.95%

O=C1/C(=C/c2ccc(F)cc2)CCC/C1=C\c1ccc(F)cc1
inactive: [1] 26.6% and -14.2% | [2] -25.7% and -10.3% | [3] 34.2% and 1.45% | [4] 27.7% and -21.4% | [5] 15.4% and -5.45% | [6] 18.9% and -6.1%

CCOC(=O)C(OC1OC(C(=O)OC)C(OC(C)=O)C(OC(C)=O)C1OC(C)=O)c1ccccc1 (centres undefined)
inactive: [1] -10.2% and -20.9% | [2] -5.7% and -8.3% | [3] -13.2% and -11.8% | [4] 0.5% and -29.8% | [5] -6.85% and -17.8% | [6] -33.1% and -35.5%

COC(=O)c1ccc(O)cc1
inactive: [1] 27.3% and 4.9% | [2] 14.6% and 25.4% | [3] 13.8% and 12.4% | [4] 3.9% and 14.8% | [5] -11.6% and -4.5% | [6] 8.9% and -0.35%
